# Experimental data from PubChem BioAssay (NCATS).
# Results filed as inconclusive are left out. Where a call stands in place of a potency, no number is given. A number with no mark means an inactive call. The source made the active and inactive calls. The call rests on the fitted dose curve; in most records, active means well fitted curve in the direction sought with a large enough effect; inconclusive means small, poorly fitted or top-dose-only effect, or another doubt; inactive means no such curve, though single readings can be large; an effect the other way counts as inactive or inconclusive.
# What was measured:
# [1] = biological target: Calcium and integrin-binding protein 1 (Homo sapiens) (UniProt Q99828); assay: Primary qHTS for Identification of Calcium Integrin Binding Protein 1 (CIB1) Competitor (AID 1508620);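 further: GST tagged CIB1 binding a fluorescein labelled alphaIIb integrin peptide tracer; top concentration of the series differs between compounds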
# Outline: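 Fluorescence polarization competition: GST-tagged CIB1 (1 uM final) preincubated with compound 15 min at room temperature, then FITC-labelled alphaIIb peptide (100 nM final) added. After 15 min at room temperature, polarization read at Ex 480/Em 540.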
# [2] = Primary qHTS for inhibitors of nuclear receptor binding SET domain protein 2 (NSD2) in an isogenic RCH-ACV NSD2 p.E1099K mutant (9B) (AID 1645876); further: nearly all actives have a fitted effect of over 70% in size
# [3] = Primary qHTS for inhibitors of nuclear receptor binding SET domain protein 2 (NSD2) in an RCH-ACV wild type WT cells (2C) (AID 1645877); further: nearly all actives have a fitted effect of over 70% in size
# Calcium and integrin-binding protein 1 (Homo sapiens), sequence (Q99828 whole entry, looked up): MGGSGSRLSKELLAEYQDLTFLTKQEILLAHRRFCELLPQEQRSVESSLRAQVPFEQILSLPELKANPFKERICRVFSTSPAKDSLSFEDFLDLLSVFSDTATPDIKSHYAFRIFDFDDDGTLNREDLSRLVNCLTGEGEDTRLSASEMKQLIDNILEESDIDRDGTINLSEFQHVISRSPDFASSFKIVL
smiles,measurement,setting,value
CNc1nc(Cc2ccccc2)nc2c1CCNC[C@@H]2C,Potency,[1],inactive
same,Potency,[2],inactive
O=C(/C=C/c1ccc(O)cc1)OC[C@H]1O[C@@H](O/C(=C\c2ccccc2)C(=O)O)[C@H](O)[C@@H](O)[C@@H]1O,Potency,[1],inactive
same,Potency,[2],inactive
same,Potency,[3],inactive
C=C1C(=O)O[C@@H]2/C=C(\C)CC/C=C(\C(=O)O[C@@H]3O[C@H](CO)[C@@H](O)[C@H](O)[C@H]3O)CC[C@@H]12,Potency,[1],inactive
same,Potency,[2],inactive
O=C(O)CC(CCc1ccccc1)OC1OC(CO)C(O)C(O)C1O (stereo unspecified),Potency,[1],inactive
same,Potency,[2],inactive
same,Potency,[3],inactive
CC12CC(c3ccoc3)OC(=O)C1CCC1(C)C2CCC(O)C1(C)O (stereo unspecified),Potency,[1],inactive
same,Potency,[2],inactive
same,Potency,[3],inactive
Nc1ccc(-n2nc(C(F)(F)F)cc2C(F)(F)F)cc1,Potency,[1],inactive
same,Potency,[2],inactive
same,Potency,[3],inactive
CC(C)c1ccc2c(c1)C(O)CC1C(C)(CO)CCCC21C (stereo unspecified),Potency,[1],inactive
same,Potency,[2],inactive
same,Potency,[3],inactive
COc1cc(C(C)=O)ccc1O[C@@H]1O[C@H](CO[C@@H]2OC[C@@H](O)[C@H](O)[C@H]2O)[C@@H](O)[C@H](O)[C@H]1O,Potency,[1],inactive
same,Potency,[2],inactive
same,Potency,[3],inactive
CC1(C)CC[C@]2(C(=O)O[C@@H]3O[C@H](CO)[C@@H](O)[C@H](O)[C@H]3O)CC[C@]3(C)C(=CCC4[C@@]5(C)CC[C@H](OC6OC(C(=O)O)C(OC7OC(CO)C(O)C(O)C7O)C(O)C6O)C(C)(C)C5CC[C@]43C)C2C1 (stereo partly specified),Potency,[1],inactive
same,"activity change, negative = viability loss",[2],-8.98% [at 9.23 µM]
same,"activity change, negative = cell killing",[3],-22.4% [at 9.23 µM]
C=C1CC23CC1CCC2C12OC(=O)C(C)(C(O)CC1O)C2C3C(=O)O (stereo unspecified),Potency,[1],inactive
same,Potency,[2],inactive
same,Potency,[3],inactive
C[C@@H]1O[C@@H](O[C@H]2[C@@H]3C=CO[C@@H](O[C@@H]4O[C@H](CO)[C@@H](O)[C@H](O)[C@H]4O)[C@@H]3[C@@]3(CO)O[C@@H]23)[C@H](OC(=O)/C=C/c2ccc(O)cc2)[C@H](O)[C@H]1O,Potency,[1],inactive
same,Potency,[2],inactive
same,Potency,[3],inactive
COc1ccc(/C=C/C(N)=O)cc1OC,Potency,[1],inactive
same,Potency,[2],inactive
same,Potency,[3],inactive
CC1(C)C[C@H]2C=C(C=O)[C@]3(C(=O)O)C[C@]3(C)[C@H]2C1,Potency,[1],inactive
same,Potency,[2],inactive
CC(O)CCc1ccc(O[C@@H]2O[C@H](CO)[C@@H](O)[C@H](O)[C@H]2O)cc1 (stereo partly specified),Potency,[1],inactive
same,Potency,[2],inactive
same,Potency,[3],inactive
CC(=O)OC(C)C(C)(O)C(=O)O[C@@H]1CC[C@]2(C)CC(=O)C(=C(C)C)C[C@H]2[C@]1(C)OC(C)=O (stereo partly specified),Potency,[1],inactive
same,Potency,[2],inactive
same,Potency,[3],inactive
C=C1CC[C@@]2(OC1)O[C@H]1CC3[C@@H]4CC=C5C[C@@H](O)C[C@@H](O[C@@H]6OC[C@H](O)[C@H](O)[C@H]6O[C@@H]6O[C@@H](C)[C@H](O)[C@@H](O)[C@H]6O)[C@]5(C)C4CC[C@]3(C)[C@H]1[C@@H]2C (stereo partly specified),Potency,[1],inactive
same,Potency,[2],inactive
C[C@@H]1O[C@@H](O[C@H]2[C@H](O[C@H]3[C@H](O[C@H]4CC[C@@]5(C)C(CC[C@]6(C)C5CC=C5[C@@H]7CC(C)(C)C[C@@H](O)[C@]7(C)CC[C@]56C)C4(C)C)O[C@H](C(=O)O)[C@@H](O)[C@@H]3O)O[C@H](C(=O)O)[C@H](O)[C@@H]2O)[C@H](O)[C@H](O)[C@H]1O (stereo partly specified),Potency,[1],inactive
same,outcome,[2],inactive [at 9.23 µM]
same,outcome,[3],inactive [at 9.23 µM]
C=CC1(C)CC2CCC3C(C)(C(=O)O)CCCC3(C)C2=CC1=O (stereo unspecified),Potency,[1],inactive
same,Potency,[2],inactive
same,Potency,[3],inactive
CC1(C)CC[C@]2(C(=O)O)CC[C@]3(C)C(=CCC4[C@@]5(C)CC[C@H](O[C@@H]6O[C@H](C(=O)O)[C@@H](O)[C@H](O)[C@H]6O)C(C)(C)C5CC[C@]43C)C2C1 (stereo partly specified),Potency,[1],inactive
same,Potency,[2],inactive
same,Potency,[3],inactive
COc1ccc(C2(O)c3c(ccc4c3OC(C)(CCC=C(C)C)C=C4)NC(=O)C2OC)cc1 (stereo unspecified),Potency,[1],inactive
same,Potency,[2],inactive
same,Potency,[3],inactive
C[C@@H]1C[C@H]2OC(=O)[C@@]3(C)CCC[C@](C)(C23)[C@@]1(O)CCC1=CC(=O)OC1O (stereo partly specified),Potency,[1],inactive
same,Potency,[2],inactive
same,Potency,[3],inactive
O=C(O)c1ccc(NC(=O)[C@H](CC2CCCC2)n2cnc(C(F)(F)F)c2)nc1,Potency,[1],inactive
same,Potency,[2],inactive
same,Potency,[3],inactive
C=CC(C)(O)CC/C=C(\C)COC1O[C@H](CO)[C@@H](O)[C@H](O)[C@H]1O (stereo partly specified),Potency,[1],inactive
same,Potency,[2],inactive
same,Potency,[3],inactive
COc1cc(O)cc(O[C@@H]2O[C@H](CO)[C@@H](O[C@@H]3OC[C@](O)(CO)[C@H]3O)[C@H](O)[C@H]2O)c1OC,Potency,[1],inactive
same,Potency,[2],inactive
same,Potency,[3],inactive
C=C(C)[C@@H]1CC[C@]2(C)CC[C@]3(C)C(CCC4[C@@]5(C)CC[C@H](O)C(C)(C)C5CC[C@]43C)C12 (stereo partly specified),Potency,[1],inactive
same,Potency,[2],inactive
same,Potency,[3],inactive
C=C[C@H]1[C@H](O[C@@H]2O[C@H](CO)[C@@H](O)[C@H](O)[C@H]2O)OC=C(C(=O)OC)[C@H]1CCO,Potency,[1],inactive
same,Potency,[2],inactive
same,Potency,[3],inactive
C/C=C1/[C@H](O[C@@H]2O[C@H](CO)[C@@H](O)[C@H](O)[C@H]2O)OC=C2C(=O)O[C@@H]3C[C@@H](C(C)CO)[C@H](COC(=O)C[C@H]21)[C@H]3C (stereo partly specified),Potency,[1],inactive
same,Potency,[2],inactive
